Experimental data published in ChEMBL document CHEMBL3988442, “University of Dundee, Small-Polar-MMV Screening Library” (2021).
Hit rate of the full screen: of about 69,000 compounds, about 420 (0.61%) showed an effect of 50% or more. Only a selection was taken, and strong results are over-represented in it overall.

The compounds below were run against T1, Histidine--tRNA ligase (Leishmania infantum) (UniProt A4I591) (assay: Leishmania infantum Histidine tRNA synthetase (LdHisRS)). Conditions: 30 µM.
T1 sequence (whole entry): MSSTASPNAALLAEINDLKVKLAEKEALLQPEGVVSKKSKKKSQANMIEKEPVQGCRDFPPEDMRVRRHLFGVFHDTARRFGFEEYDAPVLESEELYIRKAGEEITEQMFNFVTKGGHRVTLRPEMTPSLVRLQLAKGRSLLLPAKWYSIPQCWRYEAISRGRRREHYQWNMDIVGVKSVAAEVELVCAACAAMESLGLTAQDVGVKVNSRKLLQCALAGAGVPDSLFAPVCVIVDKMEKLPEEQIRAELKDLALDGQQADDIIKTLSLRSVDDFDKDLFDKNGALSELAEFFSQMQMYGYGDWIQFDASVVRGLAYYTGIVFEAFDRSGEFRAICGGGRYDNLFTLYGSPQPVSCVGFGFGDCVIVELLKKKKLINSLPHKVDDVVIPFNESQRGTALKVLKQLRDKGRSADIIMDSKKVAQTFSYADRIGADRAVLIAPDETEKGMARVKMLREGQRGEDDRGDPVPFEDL
Format: functional
Design: scale not given: in the data most compounds retested in dose-response had high values

Row | SMILES | Percent Effect
1 | CN1C[C@@H](F)[C@@H](OCc2nc3ccc(C#N)cc3[nH]2)C1 | 25%
2 | CC(=O)N1C[C@@H]2CC[C@H](C1)N(C(=O)CCc1n[nH]c3c1CCCC3)C2 | 17.7%
3 | CNc1nc2c(s1)C(c1c(F)cccc1Cl)CC(=O)N2 (centres undefined) | 120%
4 | CN(C)C(=O)CO[C@H]1CN(Cc2ccccc2)[C@@H]2CCCO[C@H]12 | 20.6%
5 | CC(C(=O)Nc1ccc(Cl)cn1)N1CCc2nn(C)c(=O)cc2C1 (centres undefined) | 102%
6 | CCn1nc2c(cc1=O)CN(Cc1nc(-c3ccccn3)no1)CC2 | 85.1%
7 | Cc1ccc(N2CCc3sc(C(=O)NCCN4CCCC4)cc32)nn1 | 8.33%
8 | Cc1nc(CN2CC[C@@H]3O[C@@H](C(=O)N4CCOCC4)C[C@@H]32)cs1 | 17.4%
9 | CN(CCCOc1ccccc1)C(=O)CN1CCc2cncnc2C1 | 65.2%
10 | Cn1cc(C(=O)N[C@@H]2CN(Cc3cccnc3)[C@@H]3CCCO[C@@H]32)cn1 | 22.9%
11 | CNc1cc2c(nn1)CCN(C(=O)c1cc(F)cc(F)c1)C2 | 21.3%
12 | c1ccc(O[C@H]2C[C@@H]3CN(Cc4cnccn4)C[C@@H]3C2)cc1 | 15.9%
13 | Cc1cccc(CN2CCS(=O)(=O)[C@@H]3CCN(C(=O)C4CC4)CC[C@@H]32)n1 | 5.26%
14 | COc1cccn(CC(=O)N2CCCC3(CCCO3)CC2)c1=O (centres undefined) | 101%
15 | CNC(=O)[C@@H]1COC[C@H]2CN(C(=O)c3ccc(OC)cc3)C[C@H]21 | 8.77%
16 | CN1C(=O)CO[C@H](c2ccc(NC(=O)Nc3ccccc3)cc2)[C@H]1CO | 14.9%
17 | CCn1nc2c(cc1=O)CN(c1nc3ccccc3s1)CC2 | 72.7%
18 | Cc1nc(N2CCCC2)nc2c1CCN(C(=O)C1CCCC1)CC2 | 23.3%
19 | COCCN1CCCc2sc(C(=O)NCC3CCCO3)nc21 (centres undefined) | 52.8%
20 | Cc1cc(-c2nn(C)c(Cl)c2CN2CC[C@H](CO)[C@@H](O)C2)no1 | 2.78%
21 | O=C(c1cc(=O)n(-c2ccccc2)[nH]1)N1CCCC(c2ccn[nH]2)C1 (centres undefined) | 59%
22 | O=C1CC[C@H](C(=O)Nc2cnn(-c3ccccc3Br)c2)N1 | 7.32%

Row | SMILES | Percent Effect
23 | CC(=O)N(Cc1noc(C)n1)C1CCN(Cc2ccccc2C#N)C1 (centres undefined) | 2.7%
24 | CCC[C@@H]1CN(C(=O)c2ccccc2C(C)=O)C[C@H]1N(C)C | 8.57%
25 | CN(C)CCNC(=O)C1Cc2nc(-c3ccsc3)sc2N1CC1CC1 (centres undefined) | 22.2%
26 | CCCn1cc(NC(=O)c2ccc(S(=O)(=O)CC)cc2)ccc1=O | 114%
27 | O=C(c1cccnc1-c1ccoc1)N1C[C@H]2CC[C@@H]1C2 | 1.43%
28 | c1ccc2c(c1)CCN(c1ncnc3sc4c(c13)CCNC4)C2 | 15.1%
29 | COCCN1C[C@H]2CC[C@@H]1CN(C(=O)CCc1n[nH]c(C)c1C)C2 | 13.9%
30 | CCc1nccn1-c1cccc(C2CCCN(C3CCCCC3)C2)n1 (centres undefined) | 42%
31 | O=C(NC1CCCC1)N1C[C@H]2CN(c3ccccn3)C[C@@]2(C(=O)O)C1 | 3.92%
32 | Cc1cc(N2CCC(CC(N)=O)CC2)nc(-c2ccncc2)n1 | 15.6%
33 | COc1ccc(NC(C)=O)c(N2CCN(C(C)=O)CC2)n1 | 17.3%
34 | CN(Cc1ccco1)[C@@H]1CN(C(=O)c2cnccn2)C[C@@H]2CCCO[C@@H]21 | 11.3%
35 | CCNc1cc(N2CCN(C(=O)c3ccc(OC)cc3)CC2)nc(C)n1 | 2.4%
36 | COc1ncccc1CN1C[C@@H]2C[C@@H](C(=O)NCC3CC3)N(C)[C@@H]2C1 | 24.8%
37 | CN1CCN(C(=O)[C@H]2C[C@@H]3CCN(c4ncc(F)cn4)C[C@@H]3O2)CC1 | 7.55%
38 | O=C(Nc1cccnc1)C1Cc2nc(-c3ccsc3)sc2N1CC1CC1 (centres undefined) | 62.5%
39 | COc1nccnc1-c1cc(NC2CCNCC2)nc2[nH]ccc12 | 55.3%
40 | Cc1nc(O)cc(CCNC(=O)CC[C@@H]2CCCN3CCCC[C@H]23)n1 | 5.38%
41 | CCS(=O)(=O)N1C[C@H]2C[C@H](C(=O)N(C)C)[C@@H](C1)O2 | 6.57%
42 | CCn1cc(-c2cc(-c3ccn(C)c3)nc(N)c2C#N)cc1C#N | 10.4%
43 | Cn1cc(NC(=O)c2ccccn2)cc(Cl)c1=O | 10.3%
44 | COc1ncc(C)cc1NC(=O)COCC(F)(F)F | 77.8%

Row | SMILES | Percent Effect
45 | Cc1cc(C(=O)NCc2cccnc2N2CCc3ccccc3C2)[nH]n1 | 21.4%
46 | COc1cccc(C(=O)NC(c2ccccn2)[C@H]2CC[C@H](CN)CC2)c1 (some centres undefined) | 39.1%
47 | Cc1ccccc1CC(C)(C)NC(=O)c1cccc(OCC(N)=O)c1 | 50.6%
48 | Cn1cc(NC(=O)c2cc[nH]n2)cc(Cl)c1=O | 10.3%
49 | c1cncc(CN2CC[C@@H]3O[C@H](COCCN4CCCC4)CC[C@@H]32)c1 | 16%
50 | Cc1n[nH]c(C)c1-c1cc(-c2ccc[nH]2)nc(N)c1C#N | 27.5%
51 | O=C(Nc1cnn(Cc2ccc(F)cc2Cl)c1)C1CC1 | 15.9%
52 | Cc1noc([C@]23COC[C@H]2CN(C(=O)Cc2ccsc2)C3)n1 | 9.91%
53 | Cc1cccc(CN2CC[C@@H]3[C@@H]2CCN3C(=O)c2cc(C)oc2C)n1 | 25.6%
54 | Cc1nc(CN2CCO[C@H]3[C@H](OCC(=O)N(C)C)CC[C@@H]32)cs1 | -9.73%
55 | Fc1cnc(N2C[C@@H]3C[C@@H](c4nc(C5CC5)cs4)O[C@@H]3C2)nc1 | 7.55%
56 | FC(F)(F)c1cccc(C2(CNCc3cc[nH]c3)CCOCC2)c1 | 12.7%
57 | CN(Cc1ccco1)C(=O)c1ccc(=O)n(C)c1 | 14.9%
58 | CC(C)c1nnc(N2C[C@@H]3CC[C@H](C2)N(CC2CCC2)C3)s1 | 19.1%
59 | O=C([C@@H]1C[C@@H]2CCN(C3CCOCC3)C[C@H]2O1)N1CCCC1 | 6.94%
60 | COc1ncc(-c2cc(NC3CCCC3)nc3[nH]ccc23)c(OC)n1 | 21.3%
61 | Cc1ccc(OCCC(=O)NC2CC(=O)N(C)C2)cc1C (centres undefined) | 12.7%
62 | CC(C)c1ccccc1NC(=O)N1C[C@@H]2CC[C@H](C1)N(C)C2=O | 11.8%
63 | COCCc1ncc(-c2c(C#N)c(N)nc3c2CCc2[nH]ccc2-3)cn1 | 103%
64 | CCN(Cc1ccc(O)c(C(=O)O)c1)CC1CCCO1 (centres undefined) | 16.4%
65 | CC(C)=CCN1CCN(C(=O)c2snnc2C)[C@H]2CS(=O)(=O)C[C@H]21 | 5%
66 | O=S(=O)(c1cccs1)N1CCN2C[C@H](OCC3CC3)C[C@H]2C1 | 10.5%

Row | SMILES | Percent Effect
67 | Cc1ccc(C(=O)N2C[C@@H]3CC[C@H](C2)N(CC2CCC2)C3)s1 | 21.9%
68 | CC(CCc1ccccc1)NC(=O)CN1CCOCC1 (centres undefined) | 1.49%
69 | CN1C[C@@H]2CC[C@H](CC1=O)N2C(=O)c1cc2ccccc2[nH]c1=O | 19.5%
70 | Cc1nc(CN2C(=O)CC[C@@H]3[C@H]2CCN3C2CCOCC2)cs1 | 9.57%
71 | COc1ccc(-c2nc(CCNc3nnc(C)c(C)c3C#N)co2)cc1 | 57.1%
72 | COc1ccc(C2CC(=O)NCc3nc(N(C)C)sc32)c(O)c1 (centres undefined) | 10.8%
73 | Cc1cc(N2CCOCC2)ccc1NC(C)c1nc(C(C)(C)C)no1 (centres undefined) | 28.3%
74 | c1cncc(NCCNC2CCSCC2)c1 | 8.57%
75 | CC(C)CN1C(=O)CO[C@@H]2CN(C(=O)N(C)C)C[C@H]21 | 8.77%
76 | CC(NC(=O)N1CCC(OCc2ccccc2)CC1)c1nncn1C (centres undefined) | 20.3%
77 | CN(Cc1ccsc1)C(=O)Nc1ccc(S(=O)(=O)N(C)C)cc1 | -30.3%
78 | COCCC(=O)N1C[C@H]2CCC[C@@]2(COC)C1 | 5.77%
79 | O=C1O[C@@H]2CN(S(=O)(=O)N3CCCC3)C[C@@H]2N1CCc1cccc(Cl)c1 | 7.29%
80 | Cc1cccc(COC[C@@H]2CC[C@H]3[C@H](CCN3Cc3ccco3)O2)n1 | 13.3%
81 | Cc1cc(C(=O)NCC(F)(F)F)c2c(C3CCNCC3)noc2n1 | 19.3%
82 | c1ccc(Oc2ccc(OC34CCCN(CC3)C4)cc2)cc1 (centres undefined) | 61.2%
83 | CCn1nc(C)cc1C(=O)N1CC[C@H](OC)[C@H]2CN(CC3CC3)C[C@H]21 | 3.95%
84 | Cc1noc(C(C)Nc2ccc3c(c2)CCC3)n1 (centres undefined) | 9.38%
85 | C[C@@H]1C[C@H]2CN(C(=O)c3ccncn3)C[C@H]2O1 | -2.56%
86 | Cc1c(Cl)cccc1NC(=O)Cn1cc(C(=O)O)ccc1=O | 55%
87 | Cc1nnc(NCCC(=O)NCc2ccccc2)c(C#N)c1C | 31.5%
88 | COCC1(CNC(=O)[C@@]23CNC[C@@H]2CN(C2CCCC2)C3)CC1 | 12.8%

Row | SMILES | Percent Effect
89 | Cn1cc(C(=O)N2CC[C@@H]3[C@@H]2CCN3c2ccccn2)cn1 | 16%
90 | Cn1cc(NC(=O)N2CCC(OCc3ccccc3)CC2)ccc1=O | 103%
91 | CCCn1nc2c(cc1=O)CN(CC(=O)N(C)c1nccs1)CC2 | 24.6%
92 | O=C(C1CCC1)N1C[C@@H]2CN(Cc3ccncc3)C(=O)[C@@H]2C1 | 15.8%
93 | CCCN(C(=O)c1ccncc1)c1nc2c(s1)CCc1c-2cnn1C | 82.3%
94 | O=S(=O)(N1CCCC1)N1CC[C@H](c2ccccc2)[C@H]2NCCCC[C@H]21 | 26.3%
95 | CSCC(C)NS(=O)(=O)c1ccc(C)c(N(C)C)c1 (centres undefined) | 19.3%
96 | O=C(N[C@@H]1CN(Cc2ccoc2)C[C@@H]2CCCO[C@@H]21)C1CCC1 | 11.8%
97 | O=C1CC(c2cccc(Cl)c2)c2snc(C(=O)O)c2N1 (centres undefined) | 1.72%
98 | COc1ccc(Oc2ncccc2F)cc1CN1CCCC1 | 15.8%
99 | Cc1ccc(-c2nnc(CN3CCOC(Cn4cncn4)C3)o2)cc1 (centres undefined) | 3.39%
100 | CCn1cc(CNc2ccc3nccnc3c2)cn1 | 90.9%
101 | O=C1CC(c2ccc(C(=O)O)cc2)c2ncn(-c3ccc(F)cc3)c2N1 (centres undefined) | 81.7%
102 | COc1cccc(CNc2nc(N3CCOCC3)ns2)c1OC | 13.5%
103 | O=C(C1CCOCC1)N1CCO[C@H]2[C@H](Oc3cccnc3)CC[C@@H]21 | 9.68%
104 | OC[C@H]1CC[C@]2(CC1)CN(Cc1ccsc1)Cc1ccccc1O2 | 16.5%
105 | CCn1nc2c(cc1=O)CN(Cc1nc3ccccc3o1)CC2 | 12.9%
106 | Cn1cccc(NC(=O)NCc2cccc(CO)c2)c1=O | 55%
107 | Cn1ccc2c(-c3cc(N)nc(N4CCOCC4)n3)ccnc21 | 19.1%
108 | CN1[C@H](Cn2cncn2)C[C@@H]2CN(C3CCOCC3)CC[C@@H]21 | 20%
109 | Cc1nn(-c2ccccc2)c2c1C(c1ccc(C(=O)O)cc1)CC(=O)N2 (centres undefined) | 18.4%
